40 compounds from PubChem BioAssay (Tox21) can be followed below.

The structures appear in SMILES notation. Several values for one entry are separate records, joined by “and”; a condition that tells them apart may be missing. Identical values can stand only once. Records with an inconclusive call do not appear. Entries that show only a call come without a potency. Activity calls are given as the source filed them. The call rests on the fitted dose curve; in most records, active means well fitted inhibition curve with a large enough effect in the signal ratio in the repeat runs (not every such curve was filed as active); inconclusive means weak or mixed curves, or effect the other way; inactive means no such curve, though single readings can be large or run the other way; the % refers to the signal ratio.
Potency means the concentration at half of the fitted maximal effect.

The target of the experiment is Peroxisome proliferator-activated receptor delta (Homo sapiens) (UniProt Q03181). Kind of experiment: qHTS assay to identify small molecule antagonists of the peroxisome proliferator-activated receptor delta (PPARd) signaling pathway (AID 743215).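 Further: cells stimulated with agonist L165041 at 300 nM final during compound exposure.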 To be noted: HEK293H PPARd-UAS-bla, beta-lactamase FRET ratio, antagonist, 17 h; series mostly up to 62 µM. The text has this: U.S. Tox21 Program National Center for Advancing Translational Sciences [NCATS] NIH Chemical Genomics Center [NCGC] U.S. Environmental Protection Agency [EPA] National Institutes of Environmental Health Sciences [NIEHS] National Toxicology Program [NTP] U.S. Food and Drug Administration [FDA] Tox21 Assay Overview: The peroxisome proliferator-activated receptors (PPARs) are lipid-activated transcription factors of the nuclear receptor superfamily with three distinct subtypes namely PPAR alpha, PPAR delta (PPARd) and PPAR gamma. All these subtypes heterodimerizes with Retinoid X receptor (RXR) and have different physiological functions. […] To identify the compounds that inhibit PPAR-delta signaling, GeneBLAzer PPAR delta UAS-bla HEK293H cell line (Invitrogen, Carlsbad, CA, USA) containing a beta-lactamase reporter gene under the control of an Upstream Activator Sequence (UAS) was used to screen the Tox21 compound library.
Peroxisome proliferator-activated receptor delta (Homo sapiens), sequence (Q03181 whole entry, looked up): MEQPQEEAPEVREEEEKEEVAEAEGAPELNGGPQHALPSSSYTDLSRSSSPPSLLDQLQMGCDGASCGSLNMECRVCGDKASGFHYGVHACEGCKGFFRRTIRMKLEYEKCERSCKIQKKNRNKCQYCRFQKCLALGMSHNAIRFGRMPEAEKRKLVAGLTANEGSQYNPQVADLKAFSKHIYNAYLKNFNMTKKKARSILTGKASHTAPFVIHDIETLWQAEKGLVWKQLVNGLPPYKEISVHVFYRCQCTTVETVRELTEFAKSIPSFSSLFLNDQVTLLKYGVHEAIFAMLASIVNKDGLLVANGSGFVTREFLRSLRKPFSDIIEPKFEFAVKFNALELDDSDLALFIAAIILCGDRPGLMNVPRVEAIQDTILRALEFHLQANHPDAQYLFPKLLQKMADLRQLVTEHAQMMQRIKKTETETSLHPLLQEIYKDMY
Tox21 Assay Protocol Summary: PPARd-bla cells were dispensed at 3000 cells/5uL/well in 1536-well black wall/clear bottom plates using a Multidrop Combi (Thermo Fisher Scientific, Waltham, MA) dispenser. After the assay plates were incubated at 37 C and 5% CO2 for 5 h, 23 nL of compounds dissolved in DMSO, positive controls or DMSO only was transferred to the assay plate by a Pintool station (Kalypsys, San Diego, CA), followed by addition of 1ul L165041 (300 nM, final concentration in the wells). The assay plates were incubated at 37 C for 17 h, and then 1 uL of LiveBLAzerTM B/G FRET substrate was added using a Bioraptr Flying Reagent Dispenser (FRD) workstation (Beckman Coulter, Indianapolis, IN, USA). The assay plates were incubated at room temperature for 2 h and fluorescence intensity was measured by an Envision plate reader (PerkinElmer, Shelton, CT).
On the technique in general: qHTS replaces the single test concentration by a dilution series.
`CN(C)c1nc(=O)n(C2CCCCC2)c(=O)n1C`: the Potency result was “inactive”.

Turning to `ClC(Cl)(Cl)Br`, the Potency entry is “inactive”.

Turning to `CCOC(=O)c1ccccc1N`, the Potency result was “inactive”.

For the compound `Oc1ccc(Cl)cc1Cl`, the Potency result was “inactive”.

As to `CC1=C(C(=O)Nc2ccccc2)SCCO1`, the Potency result is “inactive”.

Consider `CC[n+]1c(-c2ccccc2)c2cc(N)ccc2c2ccc(N)cc21`, for which the Potency was 24.4 µM (active) and 23.7 µM (active).

With `Brc1ccc(Br)cc1`, the Potency entry is “inactive”.

Turning to `CCCCOCC1CO1` (stereo not given), the Potency entry is “inactive”.

For the compound `CN(C)P(=O)(N(C)C)N(C)C`, the Potency entry is “inactive”.

On to `COC(=O)Nc1nc2ccccc2[nH]1`, for which the Potency entry was “inactive”.

Turning to `CCOP(=S)(OCC)OP(=S)(OCC)OCC`, the Potency entry was “inactive”.

As to `ClCc1ccccn1`, the Potency result was “inactive”.

As to `Oc1ccc(Cl)cc1Cc1ccccc1`, the Potency result was “inactive”.

For the compound `c1ccc2c(c1)Nc1ccccc1S2`, the Potency entry was “inactive”.

For the compound `N#CCCCCC#N`, the Potency result was “inactive”.

On to `CCNc1nc(Cl)nc(NC(C)(C)C#N)n1`, for which the Potency entry was “inactive”.

With `CCCCCCCCCCCCCl`, the Potency result is “inactive”.

With `ClCC(Cl)CCl`, the Potency result was “inactive”.

Consider `Cc1ccc([N+](=O)[O-])cc1`, for which the Potency entry is “inactive”.

With `OC(c1ccc(Cl)cc1)(c1cncnc1)c1ccccc1Cl` (stereo not given), the Potency entry is “inactive”.

In the case of `CCOS(=O)(=O)OCC`, the Potency entry was “inactive”.

As for `O=C1Nc2ccc(Cl)cc2C(c2ccccc2)=NC1O` (stereo not given), the Potency entry was “inactive”.

Consider `COP(=O)(NC(C)=O)SC` (stereo not given), for which the Potency entry is “inactive”.

With `O=NN(c1ccccc1)c1ccccc1`, the Potency result was “inactive”.

Regarding `CC(C)Nc1nc(Cl)nc(NC(C)C)n1`, the Potency result is “inactive”.

As for `C[N+](C)(C)CC(=O)[O-]`, the Potency entry is “inactive”.

`N#Cc1cccnc1`: the Potency entry was “inactive”.

Regarding `CCCCSP(=O)(SCCCC)SCCCC`, the Potency result is “inactive”.

As to `CC(O)CN(CC(C)O)CC(C)O` (stereo not given), the Potency entry is “inactive”.

As to `N#CC(c1ccccc1)c1ccccc1`, the Potency result is “inactive”.

On to `C=C(C)C#N`, for which the Potency result is “inactive”.

With `O=C(O)c1nn(Cc2ccc(Cl)cc2Cl)c2ccccc12`, the Potency entry was “inactive”.

Regarding `O=NN1CCOCC1`, the Potency entry is “inactive”.

`C=CC(=O)OCC(CC)(COC(=O)C=C)COC(=O)C=C`: the Potency was 12.6 µM (active).

As to `CC(C)(C#N)N=NC(C)(C)C#N`, the Potency result is “inactive”.

With `ClC(Cl)(Cl)c1ccccc1`, the Potency entry was “inactive”.

Regarding `Cn1c(-c2ccccc2)cc(-c2ccccc2)[n+]1C`, the Potency entry is “inactive”.

Regarding `[CH3][Sn]([Cl])([Cl])[Cl]`, the Potency result is “inactive”.

For `CCCCOC(=O)COC(=O)c1ccccc1C(=O)OCCCC`, the Potency result was “inactive”.

In the case of `CC(C)=CC1C(C(=O)OCc2cccc(Oc3ccccc3)c2)C1(C)C` (stereo not given), the Potency entry is “inactive”.
